The source of these data is PubChem BioAssay (Tox21).

SMILES strings stand for the structures. Several values for one entry are separate records, joined by “and”; a condition that tells them apart may be missing. Equal values may be shown once. Results filed as inconclusive are left out. A call without a number means that no potency is given here. Activity calls are given as the source filed them. Unless noted, calls follow the shape of the dose curve; as a rule, active = well fitted cell-killing curve with a large enough effect in the repeat runs; inconclusive = weak or mixed curves, or effect the other way; inactive = no such curve, though single readings can be large or run the other way.
Potency is read from the fitted curve at half-maximal effect.

A short description of the first assay: qHTS assay to identify small molecule antagonists of the peroxisome proliferator-activated receptor gamma (PPARg) signaling pathway - cell viability counter screen (AID 743194). Also: nearly all actives have a fitted effect of over 55% in size. The settings on record: PPARg-bla HEK293H viability, CellTiter-Glo luminescence, 17 h, co-treated with 50 nM rosiglitazone; series mostly up to 62.6 µM. In a few lines:
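Viability was measured as CellTiter-Glo luminescence in GeneBLAzer PPARg UAS-bla HEK293H cells. These cells had been exposed 17 h at 37 C to compounds together with rosiglitazone at 50 nM final, with the beta-lactamase readout taken in the same wells.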
In the case of `CC(C)(C)CC(C)(C)c1ccc(OCCOCC[N+](C)(C)Cc2ccccc2)cc1`, the Potency was 19.5 µM (active) and 29.8 µM (active).
The same measure, in the same setting: under `NNc1nc(-c2ccc([N+](=O)[O-])cc2)cs1` stands 24.5 µM (active); under `Oc1cccc2cc3cccc(O)c3c(O)c12`, “inactive”.
On the same count and under the same terms, under `CC1=NC(C)OC1C` (centres undefined) stands “inactive”.
Take `CCCCCCCCCCCCCCCC[N+](C)(C)CCN(Cc1ccc(OC)cc1)c1ncccn1`: the Potency was 26.6 µM (active).
Same read-out and setting: under `CC(C)=CCOc1ccc(/C=C/C(=O)c2ccc(OCC=C(C)C)cc2OCC(=O)O)cc1` stands 29.8 µM (active).
Same read-out and setting: under `CSc1ccc(C(=O)c2[nH]c(=O)[nH]c2C)cc1` stands “inactive”; under `O=[N+]([O-])c1cc(Cl)c(Cl)c(Cl)c1Cl`, “inactive”; under `CCN(CCC#N)c1ccc(N=Nc2c(Cl)cc([N+](=O)[O-])cc2Cl)cc1`, “inactive”.
With `CCCCCCCCCCCCCCCS(=O)(=O)Oc1ccccc1`, the Potency result is “inactive”.
In the case of `On1ccccc1=S`, the Potency was 24.3 µM (active).
On the same count and under the same terms, under `CO[Si](CCCNc1ccccc1)(OC)OC` stands “inactive”; under `COC(=O)C1=C(C)NC(C)=C(C(=O)OCC(C)C)C1c1ccccc1[N+](=O)[O-]` (centres undefined), “inactive”.
As to `Cc1c(C)c2c(c(C)c1OC(=O)CCC(=O)O)CC[C@@](C)(CCC[C@H](C)CCC[C@H](C)CCCC(C)C)O2`, the Potency result was “inactive”.
Same read-out and setting: under `Cc1cc(O)c2ccccc2c1O` stands 10.6 µM (active); under `CCCCc1oc2ccc(NS(C)(=O)=O)cc2c1C(=O)c1ccc(OCCCN(CCCC)CCCC)cc1`, 29.8 µM (active).
The same measure, in the same setting: under `Cc1nc(-c2ccc3c(c2)CCN(CCC2CCC(NC(=O)/C=C/c4ccc(F)cc4)CC2)CC3)no1` (centres undefined) stands “inactive”; under `Cc1cccc(CN2CCN(C(c3ccccc3)c3ccc(Cl)cc3)CC2)c1` (centres undefined), “inactive”; under `CCCCCCCCCCCCCC[P+](CCCC)(CCCC)CCCC` (tested in a mixture with another compound), 0.277 µM (active).
On the same count and under the same terms, under `Cc1cccc(S(=O)(=O)O)c1C` stands “inactive”.
On to `Cc1ccc(-n2nc(C(C)(C)C)cc2NC(=O)Nc2ccc(OCCN3CCOCC3)c3ccccc23)cc1`, for which the Potency result was “inactive”.
Same read-out and setting: under `CN(C)[C@@H]1C(=O)C(C(N)=O)=C(O)[C@@]2(O)C(=O)C3=C(O)c4c(O)ccc(Cl)c4[C@@H](O)[C@H]3C[C@@H]12` stands “inactive”; under `CC(C)CCCCCCCCCCCCCCC(=O)O`, “inactive”.
The same measure, in the same setting: under `CNC(=O)c1ccccc1` stands “inactive”; under `CCCCN1CCCC[C@H]1C(=O)Nc1c(C)cccc1C`, “inactive”; under `N/C(=N\N=C\c1ccc(Cl)cc1)N/N=C/c1ccc(Cl)cc1`, 21.1 µM (active).
On the same count and under the same terms, under `O=C(O)c1cc(O)c2c(c1)C(=O)c1cccc(O)c1C2=O` stands “inactive”.
Take `Clc1ccc2n[nH]nc2c1`: the Potency result is “inactive”.
Still for that read-out and setting: under `COc1ccc(-c2ccc3cc(C(=O)O)ccc3c2)cc1C12CC3CC(CC(C3)C1)C2` stands 23.7 µM (active); under `OCCCCCCCCCCCCBr`, “inactive”.

The nature of a further assay: qHTS assay for small molecule agonists of the antioxidant response element (ARE) signaling pathway (AID 743202; active = well fitted activation curve with a large enough effect in the signal ratio in the repeat runs, not every such curve was filed as active; the % refers to the signal ratio). The settings on record: HepG2 ARE-bla reporter, beta-lactamase FRET, 16 h; series mostly up to 73.3 µM. In a few lines: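 After 16 hours of compound treatment at 37 C, HepG2 cells with a stably integrated ARE-driven beta-lactamase reporter were loaded 2 hours at room temperature with LiveBLAzer B/G FRET substrate and fluorescence intensity measured.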
For the compound `NNc1nc(-c2ccc([N+](=O)[O-])cc2)cs1`, the Potency was 9.69 µM (active).
On the same count and under the same terms, under `CC1=NC(C)OC1C` (centres undefined) stands 30.6 µM (active); under `CC(C)=CCOc1ccc(/C=C/C(=O)c2ccc(OCC=C(C)C)cc2OCC(=O)O)cc1`, 3.35 µM (active); under `CSc1ccc(C(=O)c2[nH]c(=O)[nH]c2C)cc1`, “inactive”.
Same read-out and setting: under `O=[N+]([O-])c1cc(Cl)c(Cl)c(Cl)c1Cl` stands 3.42 µM (active); under `On1ccccc1=S`, 15.2 µM (active); under `COC(=O)C1=C(C)NC(C)=C(C(=O)OCC(C)C)C1c1ccccc1[N+](=O)[O-]` (centres undefined), 23.7 µM (active).
On the same count and under the same terms, under `Cc1cccc(S(=O)(=O)O)c1C` stands “inactive”.
For the compound `Cc1ccc(-n2nc(C(C)(C)C)cc2NC(=O)Nc2ccc(OCCN3CCOCC3)c3ccccc23)cc1`, the Potency result was “inactive”.
Still for that read-out and setting: under `CC(C)CCCCCCCCCCCCCCC(=O)O` stands “inactive”.
Same read-out and setting: under `O=C(O)c1cc(O)c2c(c1)C(=O)c1cccc(O)c1C2=O` stands 25.1 µM (active).

A short description of another assay: qHTS assay for small molecule agonists of the antioxidant response element (ARE) signaling pathway - cell viability counter screen (AID 743203; calls by dose curve; also: nearly all actives have a fitted effect of over 55% in size). The settings on record: ARE-bla HepG2 viability, CellTiter-Glo luminescence, 16 h; series mostly up to 73.3 µM. In a few lines: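 Measured in the same wells as the beta-lactamase ARE reporter, this read-out is CellTiter-Glo luminescence from HepG2 ARE-bla cells given compounds for 16 hrs.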
Turning to `CC(C)(C)CC(C)(C)c1ccc(OCCOCC[N+](C)(C)Cc2ccccc2)cc1`, the Potency is 21.7 µM (active) and 29.8 µM (active).
Same read-out and setting: under `Oc1cccc2cc3cccc(O)c3c(O)c12` stands “inactive”; under `CC1=NC(C)OC1C` (centres undefined), “inactive”; under `O=Cc1cc(O)ccc1Br`, “inactive”.
For the compound `CSc1ccc(C(=O)c2[nH]c(=O)[nH]c2C)cc1`, the Potency result was “inactive”.
Consider `CCN(CCC#N)c1ccc(N=Nc2c(Cl)cc([N+](=O)[O-])cc2Cl)cc1`, for which the Potency entry is “inactive”.
Same read-out and setting: under `CCCCCCCCCCCCCCCS(=O)(=O)Oc1ccccc1` stands “inactive”; under `On1ccccc1=S`, “inactive”; under `COC(=O)C1=C(C)NC(C)=C(C(=O)OCC(C)C)C1c1ccccc1[N+](=O)[O-]` (centres undefined), “inactive”.
Consider `Cc1c(C)c2c(c(C)c1OC(=O)CCC(=O)O)CC[C@@](C)(CCC[C@H](C)CCC[C@H](C)CCCC(C)C)O2`, for which the Potency entry is “inactive”.
On the same count and under the same terms, under `Cc1cc(O)c2ccccc2c1O` stands 13.3 µM (active); under `CCCCc1oc2ccc(NS(C)(=O)=O)cc2c1C(=O)c1ccc(OCCCN(CCCC)CCCC)cc1`, 26.6 µM (active); under `Cc1nc(-c2ccc3c(c2)CCN(CCC2CCC(NC(=O)/C=C/c4ccc(F)cc4)CC2)CC3)no1` (centres undefined), “inactive”.
For `Cc1cccc(CN2CCN(C(c3ccccc3)c3ccc(Cl)cc3)CC2)c1` (centres undefined), the Potency entry was “inactive”.
Regarding `CCCCCCCCCCCCCC[P+](CCCC)(CCCC)CCCC` (tested in a mixture with another compound), the Potency is 19.4 µM (active).
Regarding `Cc1cccc(S(=O)(=O)O)c1C`, the Potency result was “inactive”.
Same read-out and setting: under `CCCCCCCCCCCCCCCC(=O)OC[C@H](O)[C@H]1OC(=O)C(O)=C1O` stands “inactive”.
Still for that read-out and setting: under `Cc1ccc(-n2nc(C(C)(C)C)cc2NC(=O)Nc2ccc(OCCN3CCOCC3)c3ccccc23)cc1` stands “inactive”.
For the compound `CN(C)[C@@H]1C(=O)C(C(N)=O)=C(O)[C@@]2(O)C(=O)C3=C(O)c4c(O)ccc(Cl)c4[C@@H](O)[C@H]3C[C@@H]12`, the Potency entry was “inactive”.
In the case of `CC(C)CCCCCCCCCCCCCCC(=O)O`, the Potency result was “inactive”.
Same read-out and setting: under `CNC(=O)c1ccccc1` stands “inactive”; under `CCCCN1CCCC[C@H]1C(=O)Nc1c(C)cccc1C`, “inactive”.
Still for that read-out and setting: under `N/C(=N\N=C\c1ccc(Cl)cc1)N/N=C/c1ccc(Cl)cc1` stands 29.8 µM (active).
Same read-out and setting: under `CCc1cc(Cc2cc(CC)c(N)c(CC)c2)cc(CC)c1N` stands 54.5 µM (active); under `O=C(O)c1ccc(Cl)c(Cl)c1`, “inactive”.
`Clc1ccc2n[nH]nc2c1`: the Potency result was “inactive”.
Same read-out and setting: under `COc1ccc(-c2ccc3cc(C(=O)O)ccc3c2)cc1C12CC3CC(CC(C3)C1)C2` stands 23.7 µM (active); under `OCCCCCCCCCCCCBr`, “inactive”.
